Assay results: ChEMBL document CHEMBL4513216, “Probing the Open Global Health Chemical Diversity Library for Multistage-Active Starting Points for Next-Generation Antimalarials” (ACS Infect Dis, 2020)
About 8,600 (12%) of roughly 69,000 compounds showed an effect of 50% or more. The list comes from a sample in which strong results are over-represented; it also holds similar structures and randomly drawn compounds.

These compounds were tested on Plasmodium berghei (assay: Screen against P. berghei liver stage (PbLuc), transformed with Luciferase, at 10uM). Conditions: tested at 10 uM.
Format: functional, HepG2
`Cc1cnn(CC2CN(c3ccc(C#N)cn3)CCO2)c1` (centres undefined) gave an INHIBITION of 21%.
For `CC(C)[C@H](CO)Nc1nccc(-c2c[nH]nc2-c2ccncc2)n1`, the INHIBITION was -31.5%.
`CC(CCNC(=O)NCCc1ccncc1)c1ccccc1` (centres undefined) showed an INHIBITION of 55.9%.
Work on `Cc1cccc(CNC(=O)N(CCCO)C2CCc3ccccc32)n1` (centres undefined) yielded an INHIBITION of -14.6%.
`CC(=O)NCc1ccc(C(=O)N2CCCC2c2cnn(C)c2)cc1` (centres undefined) was tested, and the INHIBITION was -12.1%.
For `CC(c1cccc(Cl)c1)N(C)CCS(=O)(=O)CCC(N)=O` (centres undefined), the INHIBITION was 37.8%.
`OCCC1CCN(c2ccnc3ccsc23)C1` (centres undefined) gave an INHIBITION of 5.11%.
With `COCC(C)NC(=O)c1cn(C(C)C)cc2c(=O)[nH]nc1-2` (centres undefined) the INHIBITION was 22%.
With `CN1CCCN(C(=O)c2nc3sccn3c2-c2ncc[nH]2)CC1` the INHIBITION was -16%.
For `COCCC(=O)N1CC[C@H]2O[C@@H](C)C[C@H]2C1`, the INHIBITION was 64.9%.
`O=C(NCC1CC[C@@H]2[C@@H]1OCCN2Cc1cccs1)c1ccco1` (some centres undefined) gave an INHIBITION of 12.1%.
`O=C(CN1CC(n2cccn2)C1)NCCC1=CCCCC1` showed an INHIBITION of -77.3%.
With `CC(C)c1nnc(CNC2CCCN(Cc3noc(C4CC4)n3)C2)o1` (centres undefined) the INHIBITION was 19.5%.
Work on `CC(C)CNC(=O)C1(Cc2ccccc2-c2cccs2)CCNC1` (centres undefined) yielded an INHIBITION of 14.7%.
`COc1cc(C)c(-c2ccc(F)c3c2OC(CN)C3)cc1C` (centres undefined) gave an INHIBITION of 55.1%.
In the case of `Cc1ccc(C(=O)N2CCO[C@H]3[C@@H](OCc4ccccn4)CC[C@@H]32)o1`, the INHIBITION is reported as 3.47%.
`Cc1cn2c(n1)C(CNCC1=Cc3ccccc3OC1)CCC2` (centres undefined) gave an INHIBITION of 88.5%.
Compound `CNC(=O)CN1C(=O)CCC12CCCN(Cc1cccc(F)c1)C2` (centres undefined) has an INHIBITION of 32.1%.
In the case of `CNS(=O)(=O)c1cccc(C(C)NCc2ccc(F)cc2F)c1` (centres undefined), the INHIBITION is reported as 65.4%.
`CCN(CC)C(=O)c1nnsc1-c1ccc(C)cc1` was tested, and the INHIBITION was 54.8%.
`Cc1ccc(C(=O)N2C[C@@H]3CCN(c4cccnc4)C[C@@H]3C2)cn1` was tested, and the INHIBITION was 19.4%.
`O=C(Cc1ccsc1)N1C[C@@H]2COC[C@]2(COc2cccnc2)C1` showed an INHIBITION of 39.4%.
Work on `Cn1nc(Cn2cccn2)c2c1CN(Cc1ccsc1)C2` yielded an INHIBITION of -41.8%.
`Cc1ccc(S(=O)(=O)N2CCC(S(=O)(=O)c3nncn3C)CC2)cc1C` gave an INHIBITION of -0.554%.
In the case of `CS(=O)(=O)NC1CCN(C(=O)NCc2cc[nH]n2)CC1`, the INHIBITION is reported as 8.64%.
For `O=S1(=O)COCCN1Cc1ccc(F)c(C(F)(F)F)c1`, the INHIBITION was 19.4%.
`Cc1nc2cc(C(=O)N3CCn4c(nnc4C4CC4)C3)ccc2s1` showed an INHIBITION of 10.9%.
Compound `CC(=O)c1cccc(OCCCC(=O)N(C)Cc2cccc(O)c2)c1` has an INHIBITION of 23.5%.
`OC(CNC1CCSCC1)c1cccc(OCc2ccccc2)c1` (centres undefined) gave an INHIBITION of 44.5%.
`CC(C)(C)Cc1noc2ncc(C(=O)N3CCC3)cc12` showed an INHIBITION of 29%.
`CCn1cc(CNc2ccc3nccnc3c2)cn1` was tested, and the INHIBITION was 18.8%.
With `O=C(Nc1ccc(Br)cc1F)c1cc(CN2CCOCC2)on1` the INHIBITION was -43.7%.
With `O=S(=O)(c1cccnc1)N1CCN(Cc2nc(-c3cccs3)cs2)CC1` the INHIBITION was 57.1%.
`O=C(NCCc1nccs1)[C@H](c1ccccc1)n1cnnn1` showed an INHIBITION of -20.8%.
With `COc1ncnc(N)c1CNCc1ccccc1-n1cccn1` the INHIBITION was 30.9%.
In the case of `CC(=O)Nc1ncc(S(=O)(=O)Nc2cccc(C)c2)s1`, the INHIBITION is reported as 27.5%.
Work on `COc1cc(C(=O)O)ccc1OCC(=O)NCCc1ccccc1` yielded an INHIBITION of 37.4%.
With `Cc1nc(C)n(CC2CN(CC(=O)Nc3ccncc3)CCO2)n1` (centres undefined) the INHIBITION was 64.1%.
Compound `c1ccc(-c2nnc3n2CCN(c2nc(C4CC4)ns2)C3)cc1` has an INHIBITION of -57.3%.
For `COCCN(Cc1cnn(C)c1)c1nc2c(s1)c(C)nn2C`, the INHIBITION was 45.2%.
For `CNC(=O)N1CC[C@@H]2CN(CCc3cccc(OC)c3)S(=O)(=O)[C@@H]2CC1`, the INHIBITION was 8.31%.
Work on `O=C(c1cccn1Cc1cccs1)N1CCSCC1` yielded an INHIBITION of 9.64%.
Work on `COC(=O)C(NC(=O)c1cc(F)cc(F)c1)c1cccnc1` (centres undefined) yielded an INHIBITION of 55.4%.
`Cc1nn(CCC(=O)NC2CCS(=O)(=O)C2)c(C)c1Br` (centres undefined) gave an INHIBITION of -8%.
For `O=C(c1ccncc1F)N1CC[C@@H]2CN(c3ncccn3)CCO[C@@H]2C1`, the INHIBITION was -1.55%.
`c1ccc(NC[C@@H]2CCC[C@@H]3CN(c4ncccn4)C[C@@H]32)nc1` gave an INHIBITION of 48.4%.
In the case of `CCC(CN1CCOCC1)n1cncc1-c1ccc2c(c1)CCCN2C` (centres undefined), the INHIBITION is reported as 39.7%.
`Cc1c(CN2CCCC(C(=O)c3ccc(C(C)(C)C)cc3)C2)cnn1C` (centres undefined) was tested, and the INHIBITION was 89.4%.
In the case of `COCCN1C(=O)CC[C@@H]2[C@H]1CCN2C(=O)N(C)C`, the INHIBITION is reported as -37.8%.
Compound `CN(C)C(=O)c1nc(-c2ccc(S(C)(=O)=O)cc2)c2ccccn12` has an INHIBITION of 17.6%.
In the case of `CS(=O)(=O)NC[C@H]1OC[C@@H]2CCN(CCc3ccccc3)C[C@@H]21`, the INHIBITION is reported as 43.4%.
For `COCCO[C@H]1CCN(C(=O)c2cc(C)on2)[C@H]1Cc1ccccc1`, the INHIBITION was 28.2%.
For `Cc1cccc(CN2C[C@@H]3CN(C(=O)c4ccnnc4)C[C@@H]3C2=O)c1`, the INHIBITION was 4.61%.
Work on `O=C(Nc1cnccn1)[C@H]1COC[C@H]2CN(C3CCCC3)C[C@H]21` yielded an INHIBITION of -14.6%.
In the case of `Cc1cc(C)cc(NCCC(=O)NC2CCN(C(=O)C3CC3)CC2)c1`, the INHIBITION is reported as -18.3%.
For `CCCc1nc(CNC(=O)Cc2csc(C)n2)cs1`, the INHIBITION was 9.35%.
Compound `CC(C)(C)c1ncc2c(n1)CN(c1cc(NCCO)nc(N)n1)C2` has an INHIBITION of 3.84%.
With `COCCNC(=O)C1CN(Cc2nccs2)Cc2ccnn2C1` (centres undefined) the INHIBITION was 29.9%.
`Cc1ncsc1C(=O)N1CCC(c2ccc3c(NC(C)C)n[nH]c3n2)C1` (centres undefined) showed an INHIBITION of -3.94%.
Work on `Cc1ccccc1SC1CCN(C(=O)C2[C@H]3CNC[C@@H]23)CC1` (some centres undefined) yielded an INHIBITION of 90.7%.
In the case of `Cn1c(=O)oc2cc(S(=O)(=O)N3CCC(c4ccccc4)C3)c(Cl)cc21` (centres undefined), the INHIBITION is reported as 55%.
For `O=C1NCC2(CCC(C(=O)N3CCCC(O)C3)CC2)Oc2ccccc21` (centres undefined), the INHIBITION was 8.72%.
Compound `CC(C)CN(C(=O)Nc1cccc(C(=O)N(C)C)c1)C1CC1` has an INHIBITION of 38.5%.
`CC(CCc1ccc(O)cc1)NC1CCN(S(C)(=O)=O)CC1` (centres undefined) was tested, and the INHIBITION was 55.5%.
For `CCc1nnc(CN(C)c2nc(C3CCCC3)nc3c2cnn3C)o1`, the INHIBITION was 1.81%.
For `COc1c(Br)c(C(=O)NC2CCCCC2)nn1C`, the INHIBITION was -37.1%.
In the case of `Cc1cc(NCCNS(=O)(=O)c2cn(C)nc2C)c2ccccc2n1`, the INHIBITION is reported as -5.8%.
For `O=S(=O)(c1cccs1)N1CCCCC1c1ccn[nH]1` (centres undefined), the INHIBITION was 29.3%.
`Cc1noc2nc(C3CCN(Cc4cccnc4)CC3)cc(C(F)F)c12` was tested, and the INHIBITION was 48.3%.
Work on `COc1cc(C2c3c(n[nH]c3C)N=C3COC(=O)C32)cc2c1OCO2` (centres undefined) yielded an INHIBITION of 58.1%.
For `CC(O)c1cn(CC2CCN(C(=O)c3cscn3)CC2)nn1` (centres undefined), the INHIBITION was 30.3%.
`O=S(=O)(c1cccnc1)N1C[C@@H]2COC[C@]2(CN2CCOCC2)C1` was tested, and the INHIBITION was 55.5%.
`c1ccc(Oc2ccc(OC34CCCN(CC3)C4)cc2)cc1` (centres undefined) was tested, and the INHIBITION was 57.6%.
Work on `COCCOCC1(CNC(=O)c2ccc(OC)cc2)C[C@@H](O)[C@@H](O)C1` (some centres undefined) yielded an INHIBITION of 50.6%.
`CC(C)c1n[nH]c(C2CN(CCCS(C)(=O)=O)CCO2)n1` (centres undefined) showed an INHIBITION of 0.914%.
In the case of `COc1cccc(CNCc2ccc(NC(=O)NC(C)C)cc2)c1`, the INHIBITION is reported as 29.4%.
Work on `COCCc1noc(CN2CCCC2c2noc(C3CC3)n2)n1` (centres undefined) yielded an INHIBITION of -14.1%.
`CCOc1ccc(CC(=O)N2CCN(c3nccn3CC)CC2)cc1` was tested, and the INHIBITION was 49.1%.
In the case of `O=C(COc1cccc(F)c1)N1C[C@H](CO)C[C@H](CN2CCCC2)C1`, the INHIBITION is reported as 10.42%.
`Cn1cccc1C(=O)N1CCC2(CCCN2c2ncccn2)CC1` gave an INHIBITION of -2.41%.
For `CCc1nc(CN(C(C)=O)C2CCN(Cc3ccccc3F)C2)no1` (centres undefined), the INHIBITION was -11.4%.
`O=C(Cc1ccccn1)N1CCN2C[C@H](OCCN3CCCC3)C[C@H]2C1` showed an INHIBITION of 68.4%.
For `Cc1ccc(Cn2cc(Br)c(NS(C)(=O)=O)n2)cc1`, the INHIBITION was 19.575%.
Work on `Cc1cnc(NC(=O)N2CCCCCC2)s1` yielded an INHIBITION of -9.54%.
`O=C(c1cc2ccccc2[nH]1)N1CCCCC1Cn1cccn1` (centres undefined) showed an INHIBITION of 48.1%.
For `O=C(NCC1CCOCC1)c1cc(-c2cccnc2)c2cnccc2n1`, the INHIBITION was -4.87%.
Compound `CCn1cc(S(=O)(=O)Nc2nc3c(s2)CCCC3)cn1` has an INHIBITION of -35.4%.
Work on `O=C(N[C@@H]1CCN(c2nccc3ccccc23)C[C@H]1O)c1cnccn1` yielded an INHIBITION of 5.78%.
Compound `COc1ccc(C(=O)N2C[C@@H](CN3CCCC3)[C@@H](CO)C2)c(C)c1` has an INHIBITION of 34.9%.
Work on `O=C1NCCCCC1SCc1coc(-c2cccc(F)c2)n1` (centres undefined) yielded an INHIBITION of -16.1%.
Work on `CC(NC(=O)NCCn1ccnc1)c1ccc2c(c1)OCCCO2` (centres undefined) yielded an INHIBITION of -9.37%.
`Cc1ccc(-c2cc(C(=O)NCCN3CCCS3(=O)=O)[nH]n2)o1` showed an INHIBITION of -7.25%.
Work on `CC(C)Nc1ncnc2c1CCN(C(=O)Cc1cccs1)CC2` yielded an INHIBITION of 21.8%.
Compound `Cn1cc(N)c(-c2nnc3n2CCCC3)n1` has an INHIBITION of 42.6%.
For `O=C1CC[C@@H]2[C@@H](CCN2C(=O)c2ccsc2)N1Cc1ccncc1`, the INHIBITION was 63.7%.
Compound `CCN(CC)C1CCN(C(=O)NCc2cccc(-n3cccn3)c2)C1` (centres undefined) has an INHIBITION of 27%.
With `COCCn1nc(C(=O)N(C)Cc2ccc3ccccc3c2)ccc1=O` the INHIBITION was 43.4%.
`Cc1cccc2c(CCNC(=O)NCCC[S+](C)[O-])c[nH]c12` (centres undefined) gave an INHIBITION of 51%.
With `CCNc1ncc(C(=O)NC2CCC(n3cnnc3)CC2)cn1` (centres undefined) the INHIBITION was 37.7%.
